system: Ditylenchus dipsaci; assay: proportion of mobile D. dipsaci (mixed stage) relative to DMSO control (fraction of DMSO control); higher = more viable, less nematicidal, active = 0.86 or less; extreme values may be limits of the assay; settings: 60 µM; 5 days; temperature: 20 °C
Method in brief: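 Ditylenchus dipsaci nematodes were cultured on pea plants in Gamborg B-5 agar, then extracted into water through a filter funnel, and roughly 20 worms in distilled water were placed in each well of a 96-well plate. Compound was pinned in to a final concentration of 60 µM (0.6% v/v DMSO), and the sealed plates were shaken at 200 rpm for 5 days at 20 °C. Mobile worms were counted under the microscope after 2 µL of 1 M NaOH was added. Mobility is given relative to DMSO controls as the mean of two biological replicates.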

SMILES	proportion of mobile D. dipsaci
CNC(=O)O/N=C(\SC)C(=O)N(C)C [oxamyl]	1 (inactive)
CC[C@H](C)[C@H]1O[C@]2(C=C[C@@H]1C)C[C@@H]1C[C@@H](C/C=C(\C)[C@@H](O[C@H]3C[C@H](OC)[C@@H](O[C@H]4C[C@H](OC)[C@@H](O)[C@H](C)O4)[C@H](C)O3)[C@@H](C)/C=C/C=C3\CO[C@@H]4[C@H](O)C(C)=C[C@@H](C(=O)O1)[C@]34O)O2.CO[C@H]1C[C@H](O[C@H]2[C@H](C)O[C@@H](O[C@@H]3/C(C)=C/C[C@@H]4C[C@@H](C[C@]5(C=C[C@H](C)[C@@H](C(C)C)O5)O4)OC(=O)[C@@H]4C=C(C)[C@@H](O)[C@H]5OC/C(=C\C=C\[C@@H]3C)[C@]54O)C[C@@H]2OC)O[C@@H](C)[C@@H]1O [abamectin]	0.727 (active)
O=C(NCCc1ncc(C(F)(F)F)cc1Cl)c1ccccc1C(F)(F)F [fluopyram]	0 (active)
CC(C)NC(=O)N1CC(=O)N(c2cc(Cl)cc(Cl)c2)C1=O [iprodione]	1 (inactive)

system: Caenorhabditis elegans L1 (N2); assay: survival and reproduction score of C. elegans L1 (0: 0-10 living worms, 1: 11-20, 2: 21-50, 3: >50, 4: overgrown) (score 0-4); higher = more worms, less nematicidal, active = 1 or less; extreme values may be limits of the assay; settings: 60 µM; 6 days; temperature: 20 °C
Method in brief: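 Each 96-well well received about 20 synchronized N2 L1 worms of C. elegans, E. coli HB101 and liquid NGM, plus compound pinned to 60 µM final (0.6% v/v DMSO). Sealed plates were incubated with shaking at 200 rpm, 20 °C, for 6 days. Survival and reproduction were rated under a dissection microscope as an ordinal score of living worms per well, averaged across biological replicates. The scale spanned 0 (0–10 worms) to 4 (overgrown, starved), and there were two replicates.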

SMILES	survival and reproduction score
Cc1ccc(-c2nc(-c3ccccc3Br)no2)cc1	4 (inactive)
Cc1ncc2c(c1-c1noc(-c3ccccc3)n1)CCC2	4 (inactive)
Cc1ccc(C)c(-c2nc(-c3ccncc3)no2)c1	0 (active)
COc1ccccc1-c1nnc(SCc2ccc(C#N)cc2)o1	4 (inactive)
COc1ccc(OCc2nc(-c3ccccc3)no2)cc1	4 (inactive)
Cc1ccc(OCc2nc(-c3ccc(Br)o3)no2)cc1C	4 (inactive)
CNC(=O)O/N=C(\SC)C(=O)N(C)C [oxamyl]	4 (inactive)
Cc1ccc(OCc2nc(-c3ccc(Cl)cc3)no2)c(C)c1	4 (inactive)
CC1Cc2ccccc2N1C(=O)CSc1nnc(-c2ccccc2)o1 (stereo unspecified)	4 (inactive)
Cc1cc(OCc2nc(-c3ccccc3)no2)ccc1Br	4 (inactive)
COc1ccccc1-c1nc(-c2ccc(Cl)cc2)no1	4 (inactive)
CC(C)Oc1ccc(-c2nc(-c3ccncc3)no2)cc1	0 (active)
COc1ccccc1CC(=O)Nc1ccc(-c2noc(-c3ccccc3C)n2)cc1	4 (inactive)
Cc1cccc(-c2noc(-c3ccc(C)c(Cl)c3)n2)c1	4 (inactive)
Cc1ccc(Cl)cc1NC(=O)CSc1nnc(-c2ccncc2)o1	4 (inactive)
CCOC(=O)c1ccc(OCc2nc(-c3cccs3)no2)cc1	4 (inactive)

SMILES	survival and reproduction score
Cc1cccc(-c2nnc(SCC(=O)Nc3ccccc3F)o2)c1	4 (inactive)
O=C(CSc1nnc(-c2ccco2)o1)c1ccccc1	4 (inactive)
CC[C@H](C)[C@H]1O[C@]2(C=C[C@@H]1C)C[C@@H]1C[C@@H](C/C=C(\C)[C@@H](O[C@H]3C[C@H](OC)[C@@H](O[C@H]4C[C@H](OC)[C@@H](O)[C@H](C)O4)[C@H](C)O3)[C@@H](C)/C=C/C=C3\CO[C@@H]4[C@H](O)C(C)=C[C@@H](C(=O)O1)[C@]34O)O2.CO[C@H]1C[C@H](O[C@H]2[C@H](C)O[C@@H](O[C@@H]3/C(C)=C/C[C@@H]4C[C@@H](C[C@]5(C=C[C@H](C)[C@@H](C(C)C)O5)O4)OC(=O)[C@@H]4C=C(C)[C@@H](O)[C@H]5OC/C(=C\C=C\[C@@H]3C)[C@]54O)C[C@@H]2OC)O[C@@H](C)[C@@H]1O [abamectin]	0 (active)
O=C(NCCc1ncc(C(F)(F)F)cc1Cl)c1ccccc1C(F)(F)F [fluopyram]	0 (active)
CCOc1nc(-c2ccccc2)ccc1-c1noc(-c2cccc(C)c2)n1	4 (inactive)
CC(Oc1ccc(Br)cc1)c1nc(-c2ccncc2)no1 (stereo unspecified)	0 (active)
COc1ccc(-c2noc(COc3ccc(C)c(C)c3)n2)cc1	4 (inactive)
CC(C)NC(=O)N1CC(=O)N(c2cc(Cl)cc(Cl)c2)C1=O [iprodione]	4 (inactive)
COC(=O)c1ccc(Cl)c(NC(=O)CSc2nnc(-c3ccc(Cl)cc3)o2)c1	4 (inactive)
O=C(CSc1nnc(-c2ccccc2)o1)N1CCc2ccccc21	4 (inactive)
Cn1c(SCc2nc(-c3ccccc3)no2)nnc1-c1ccco1	0 (active)
Clc1ccc(-c2nc(C3CCCCC3)no2)cc1	4 (inactive)
CCc1ccc(OCc2nc(-c3cccc(OC)c3)no2)cc1	4 (inactive)
Cc1cc(Cl)ccc1NC(=O)CSc1nnc(-c2ccncc2)o1	4 (inactive)
Brc1ccccc1-c1nc(-c2ccccn2)no1	2 (inactive)
Cc1cc(OCc2nc(-c3ccccn3)no2)ccc1Cl	4 (inactive)

From the supplement of paper PMC11219838
